Results filed as inconclusive are left out. Active and inactive are the calls of the source. Calls come from the whole dose curve; as a rule, active = well fitted curve in the direction sought with a large enough effect; inconclusive = small, poorly fitted or top-dose-only effect, or another doubt; inactive = no such curve, though single readings can be large; an effect the other way counts as inactive or inconclusive.

Our source for the Potency values is PubChem BioAssay (NCATS).

Assay [1] addresses DNA repair nuclease/redox regulator APEX1 (Homo sapiens) (UniProt P27695). In words: qHTS Validation Assay for Inhibitors of the Human Apurinic/apyrimidinic Endonuclease 1 (APE1) (AID 1705; note: potency is the fitted concentration of half-maximal effect). The method in brief:
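Read-out: TAMRA fluorescence (525 nm ex, 598 nm em) from cleavage of a quenched THF abasic-site duplex, 50 nM final; activity taken as intensity change between third and first of three reads 60 s apart.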
On the technique in general: Quantitative high-throughput screening tests each substance at several concentrations.

In assay [2] the target is Endonuclease 4 (Escherichia coli (strain K12)) (UniProt P0A6C1). As to the kind of experiment: Counterscreen for APE1 Inhibitors: qHTS Validation Assay for Inhibitors of Endonuclease IV (AID 1708). An outline of the steps:
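Concentration-response counterscreen run identically to the APE1 assay: 15 min room-temperature preincubation of 2 nM enzyme with compound, reaction started with 50 nM quenched abasic DNA, progress taken from kinetic fluorescence.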
A general note: The purpose of a counterscreen is to sort out artefacts and off-target activity.

A short description of assay [3]: qHTS for differential inhibitors of proliferation of Plasmodium falciparum line 7G8 (AID 1815).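 Note: parasite growth measured after three days of incubation.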 Note: potency is the fitted concentration of half-maximal effect.
Assay [4] is described as follows: qHTS for differential inhibitors of proliferation of Plasmodium falciparum line GB4 (AID 1816).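 Note: parasite growth measured after 72 h incubation.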 Note: potency is the fitted concentration of half-maximal effect. The note with it: Potency: Plasmodium falciparum GB4 proliferation inhibition.
A short description of assay [5]: qHTS for differential inhibitors of proliferation of Plasmodium falciparum line 3D7 (AID 1876). Note: potency is the fitted concentration of half-maximal effect.
Assay [6] in a line: qHTS for differential inhibitors of proliferation of Plasmodium falciparum line Dd2 (AID 1882). Note: nearly all actives have a fitted effect of over 65% in size. Note: potency is the fitted concentration of half-maximal effect. The note with it: Potency: Plasmodium falciparum Dd2 proliferation inhibition. An outline of the steps: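 Dd2-infected erythrocytes (0.3% parasitemia, 2.5% hematocrit final) incubated with compound 72 h at 37 C, 5% CO2; lysed with saponin/Triton buffer containing SYBR Green I, incubated overnight in the dark, then read by fluorescence (485/535 nm). Normalized to 0.29 uM artemisinin and DMSO.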

Assay [7] is described as follows: qHTS for differential inhibitors of proliferation of Plasmodium falciparum line W2 (AID 1883).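 Note: parasites grown with compound for 72 h before lysis and staining.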 Note: potency is the fitted concentration of half-maximal effect. The note with it: Potency: Plasmodium falciparum W2 proliferation inhibition.
A short description of assay [8]: qHTS for differential inhibitors of proliferation of Plasmodium falciparum line D10 (AID 1877).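 Note: parasites grown with compound for 72 h before DNA staining.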 Note: potency is the fitted concentration of half-maximal effect.
Assay [9] is described as follows: qHTS for differential inhibitors of proliferation of Plasmodium falciparum line HB3 (AID 1886).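 Note: parasites grown with compound for 72 h before SYBR Green readout.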 Note: potency is the fitted concentration of half-maximal effect. As to conditions: Potency: Plasmodium falciparum HB3 proliferation inhibition.
Assay [10] is described as follows: Counterscreen for APE1 Inhibitors: Fluorescent Dye Displacement Validation Assay (AID 1707). An outline of the steps:
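Assay buffer: Tris-HCl pH7.5 with 50mM NaCl, 2 mM MgCl2, 0.01% Tween-20. Dye 250 nM, duplex 50 nM final. Readout: decrease in ThO endpoint fluorescence, 480 nm excitation, 540 nm emission.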

Chain of DNA repair nuclease/redox regulator APEX1 (Homo sapiens) (P27695 whole entry, looked up): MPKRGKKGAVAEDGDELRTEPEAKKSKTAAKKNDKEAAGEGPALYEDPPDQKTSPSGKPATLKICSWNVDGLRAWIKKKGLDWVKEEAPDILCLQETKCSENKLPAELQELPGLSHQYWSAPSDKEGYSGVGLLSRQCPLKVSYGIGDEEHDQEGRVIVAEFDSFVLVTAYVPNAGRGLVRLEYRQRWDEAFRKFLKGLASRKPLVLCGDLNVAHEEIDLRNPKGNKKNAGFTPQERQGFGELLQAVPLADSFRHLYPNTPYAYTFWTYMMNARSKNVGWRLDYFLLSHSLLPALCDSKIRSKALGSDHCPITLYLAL

As to `CNCCCC12CCC(c3ccccc31)c1ccccc12`, the Potency entry in assay [1] and in assay [2] was “inactive” throughout. Moreover, the Potency in [3] is 11.2 µM (active); in assay [4], 8.91 µM (active); in [5], 10 µM (active); in assay [6], 11.2 µM (active); in assay [7] it was 5.01 µM (active).
As to `CC(C)NCC(O)c1ccc(O)c(O)c1` (centres undefined), the Potency entry in assay [1], in assay [2], in assay [3], in assay [5] and in assay [6] was “inactive” each time.
Regarding `CC1COc2c(N3CCN(C)CC3)c(F)cc3c(=O)c(C(=O)O)cn1c23` (centres undefined), the Potency entry in [1], in [2] and in assay [6] was “inactive” in each case. Further, in assay [7], the Potency was 14.1 µM (active).
Consider `NC(CO)C(=O)NNCc1ccc(O)c(O)c1O` (centres undefined), for which the Potency entry in assay [1], in [2], in assay [4], in assay [5], in assay [8] and in assay [6] was “inactive” throughout. In addition, the Potency result in assay [9] was “inactive”.
On to `COc1ccc(C2CNC(=O)C2)cc1OC1CCCC1` (centres undefined), for which the Potency entry in assay [1], in [2], in assay [4], in assay [5], in assay [8] and in assay [6] was “inactive” throughout. Besides, the Potency entry in assay [9] was “inactive”.
`COC(=O)Nc1nc2ccc(C(=O)c3cccs3)cc2[nH]1`: the Potency result in assay [1], in [2] and in assay [6] was “inactive” in each case.
Turning to `COc1ccccc1N1CCN(CC(O)COc2cccc3ccccc23)CC1` (centres undefined), the Potency entry in [1] was “inactive”. Also, the Potency is 11.2 µM (active) in assay [3], 14.1 µM (active) in [4], 10 µM (active) in assay [7] and 12.6 µM (active) in [9].
Take `NC12CC3CC(CC(C3)C1)C2`: the Potency result in assay [1], in assay [2], in [5], in assay [8] and in assay [9] was “inactive” each time. The Potency was 11.2 µM (active) in [4] and 6.31 µM (active) in [7].
Regarding `O=C(c1ccc(OCCN2CCCCC2)cc1)c1c(-c2ccc(O)cc2)sc2cc(O)ccc12`, the Potency result in assay [1] is “inactive”. Further, the Potency in [3] was 4.47 µM (active); in [4], 2 µM (active); in assay [5] it was 2.82 µM (active); in [8] it was 3.16 µM (active); in assay [7] it was 3.16 µM (active); in assay [9] it was 3.16 µM (active).
In the case of `O=c1c(O)c(-c2ccc(O)c(O)c2)oc2cc(O)cc(O)c12`, the Potency entry in assay [2] was “inactive”.
With `O=C1N(c2ccccc2)c2ccccc2C1(Cc1ccncc1)Cc1ccncc1`, the Potency result in assay [1], in [2] and in assay [6] was “inactive” each time. Also, the Potency in assay [3] was 8.91 µM (active); in assay [4] it was 12.6 µM (active); in [7] it was 10 µM (active); in [9], 11.2 µM (active).
As to `CN1C(C(=O)Nc2ccccn2)=C(O)c2ccccc2S1(=O)=O`, the Potency result in assay [1], in [2], in [5], in assay [8], in [6] and in [9] was “inactive” each time. In [7], the Potency was 10 µM (active).
Regarding `CN(C)CCC=C1c2ccccc2C=Cc2ccccc21`, the Potency in assay [1] was 4.47 µM (active); in [3], 5.01 µM (active); in assay [4] it was 11.2 µM (active); in assay [5], 11.2 µM (active); in assay [7], 5.01 µM (active); in assay [9], 12.6 µM (active).
For `C[C@](N)(Cc1ccc(O)c(O)c1)C(=O)O`, in assay [1], the Potency is 7.94 µM (active). Also, the Potency result in assay [2], in [3], in [5], in [8], in assay [6] and in [9] was “inactive” throughout.
With `NS(=O)(=O)c1cc2c(cc1Cl)NCNS2(=O)=O`, the Potency entry in assay [2], in assay [3], in [5], in [8], in assay [6] and in assay [9] was “inactive” each time.
In the case of `OCCN(CCO)c1nc(N2CCCCC2)c2nc(N(CCO)CCO)nc(N3CCCCC3)c2n1`, the Potency result in assay [2] is “inactive”. The Potency was 2 µM (active) in assay [3]; 2.82 µM (active) in [4]; 3.98 µM (active) in assay [5]; 7.94 µM (active) in assay [8]; 6.31 µM (active) in assay [6]; 2.82 µM (active) in assay [7]. Besides, the Potency in [9] was 3.55 µM (active).
Take `CN(C)CCOC(c1ccccc1)c1ccccc1`: the Potency entry in [1], in assay [5], in [8] and in [9] was “inactive” throughout. Moreover, the Potency in assay [3] is 3.98 µM (active); in [6] it was 3.98 µM (active); in assay [7], 1 µM (active).
Take `Cc1cc(C(C)(C)C)c(O)c(C)c1CC1=NCCN1`: the Potency entry in [1], in [2] and in assay [6] was “inactive” each time. For the same compound, the Potency in [7] was 12.6 µM (active).
Consider `CN1CCC(=C2c3ccccc3CC(=O)c3sccc32)CC1`, for which the Potency entry in [1] and in assay [2] was “inactive” throughout. The Potency in assay [3] was 10 µM (active); in [4], 2.24 µM (active); in assay [5] it was 3.55 µM (active); in assay [8] it was 4.47 µM (active); in [7] it was 0.891 µM (active); in [9], 10 µM (active).
Turning to `CC[N+](CC)(CC)CCOc1cccc(OCC[N+](CC)(CC)CC)c1OCC[N+](CC)(CC)CC`, the Potency entry in [1], in assay [3], in assay [4], in [5], in assay [8] and in [6] was “inactive” in each case. The Potency result in assay [7] and in [9] was “inactive” each time.
In the case of `O=C(C1CCCCC1)N1CC(=O)N2CCc3ccccc3C2C1` (centres undefined), the Potency result in [1] and in assay [2] was “inactive” throughout. In addition, in assay [7], the Potency is 12.6 µM (active).
In the case of `Nc1c2c(nc3ccccc13)CCCC2`, the Potency entry in assay [1] and in [2] was “inactive” each time. In addition, the Potency in assay [3] was 10 µM (active); in [4], 10 µM (active); in assay [5], 8.91 µM (active); in assay [8], 10 µM (active); in [7], 5.62 µM (active); in assay [9] it was 12.6 µM (active).
As to `CCC1(c2ccccc2)C(=O)NCNC1=O`, the Potency entry in assay [10], in [2], in assay [3], in assay [4], in assay [5] and in assay [8] was “inactive” each time. The Potency entry in assay [6], in assay [7] and in assay [9] was “inactive” in each case.
For `CCOC(=O)c1ncn2c1CN(C)C(=O)c1cc(F)ccc1-2`, the Potency entry in [1], in assay [3], in assay [4], in [5], in [8] and in assay [6] was “inactive” each time. In addition, the Potency entry in assay [7] and in [9] was “inactive” throughout.
